Screens deposited in PubChem by several laboratories.
aDG glyco act = increases alpha dystroglycan glycosylation; Pro5-aDG cells, alpha-DG glycosylation AlphaScreen (IIH6); 0% Pro5, 100% B10-LARGE cell signal; activation, % at 10 µM; hit rate 0.22% among 360,000; AID 624168;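 active means activation of at least 8% versus controls, or a plate z-score of at least 8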;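 further: Pro5 are CHO cells carrying HIG-tagged alpha-DG that lacks glycosylation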
PHOSPHO1 inh = PHOSPHO1 (human) inhibition. recombinant PHOSPHO1, absorbance phosphatase assay. inhibition, % at 13.3 µM. hit rate 1.1% among 290,000; in the data active means inhibition above about 60%
ALR H2O2 inh = human ALR oxidase inhibition via reduced H2O2; hit rate 3.8% among 290,000; purified ALR, DTT oxidation, H2O2 HRP-luminol luminescence; inhibition, % (no concentration beside the values); P55789;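 active means mean replicate inhibition above about 79%, with every replicate also reaching it, limit read from the data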
Target sequence (P55789 whole entry, looked up): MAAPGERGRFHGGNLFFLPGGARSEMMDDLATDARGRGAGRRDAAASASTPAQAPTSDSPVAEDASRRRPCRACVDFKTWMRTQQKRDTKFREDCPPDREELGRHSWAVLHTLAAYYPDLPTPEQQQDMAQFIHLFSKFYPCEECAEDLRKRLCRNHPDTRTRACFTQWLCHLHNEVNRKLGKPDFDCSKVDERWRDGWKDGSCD
rCAG RNA binder = binds r(CAG) RNA repeats; inhibition, % at 3 µM; r(CAG) RNA repeat, TO-PRO-1 dye displacement fluorescence; hit rate 1.3% among 370,000; AID 651821;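 active means inhibition above the plate cutoff, the mean of all test compounds on that plate plus 3 SD, cut at about 35% in these data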;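 further: 0% = DMSO alone and 100% = 100 µM mitoxantrone as full dye displacement; higher means more dye released from RNA so lower well fluorescence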
A3G deaminase = inhibitors of human APOBEC3G DNA deaminase; hit rate 0.28% among 330,000; inhibition, % at 20 µM; recombinant A3G, ssDNA deamination FAM/TAMRA fluorescence; AID 493012;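 active means inhibition of at least 40% at 20 µM, with no more than 30% in the related APOBEC3A deaminase screen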;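 further: plate controls were DMSO wells with A3G for no effect and wells lacking A3G enzyme for full effect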
A3A deaminase = blocks human APOBEC3A ssDNA deamination. P31941. recombinant A3A, FAM/TAMRA ssDNA deamination fluorescence. inhibition, % at 20 µM. hit rate 0.41% among 330,000;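 active means at least 40% inhibition at 20 µM here, with at most 30% in a related deaminase screen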;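 further: plate controls were A3A with DMSO for no effect and wells lacking A3A enzyme for full effect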
Target sequence (P31941 whole entry, looked up): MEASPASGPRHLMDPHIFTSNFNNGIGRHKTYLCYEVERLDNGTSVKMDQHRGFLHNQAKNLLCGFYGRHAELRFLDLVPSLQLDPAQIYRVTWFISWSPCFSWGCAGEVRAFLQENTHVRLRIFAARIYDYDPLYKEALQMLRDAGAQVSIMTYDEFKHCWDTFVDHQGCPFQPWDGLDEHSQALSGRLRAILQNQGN
rCAG binder conf = r(CAG) RNA repeat binding, confirmation; shares compounds with rCAG RNA binder; TO-PRO-1 dye displacement fluorescence; hit rate 70% among 4,300; inhibition, % at 3 µM;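 active means inhibition above a per-plate cutoff, the mean inhibition of sample wells plus 3 SD, cut at about 35% in these data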;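 further: loss of TO-PRO-1 fluorescence as compound displaces dye from 1x1 AA loop RNA; 0% = DMSO only wells and 100% = 100 µM mitoxantrone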
DNA CAG counter = DNA CAG dye complex inhibition counter-screen; shares compounds with rCAG RNA binder; d(CAG) DNA oligo TO-PRO-1 dye displacement, fluorescence; inhibition, % at 3 µM; hit rate 94% among 4,300;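 active means inhibition above its plate's cutoff, the mean test-well inhibition plus 3 SD, cut at about 4.8% in these data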;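 further: 0% = DNA dye mix with DMSO and 100% = 100 µM mitoxantrone; hits displace the dye from DNA and so lower well fluorescence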
Active calls of the source: *. Most compounds without a hit are left out; they make up all but 5.4% or so of the library.

For O=C(Nc1nnc(-c2cccs2)o1)c1cccc(Oc2ccccc2)c1 the results were aDG glyco act 0, PHOSPHO1 inh -11, rCAG RNA binder 38*, A3G deaminase -7, A3A deaminase -3, rCAG binder conf 53* and DNA CAG counter 15*.
`CCOc1ccc(S(=O)(=O)Nc2cc(SCC(=O)O)c(O)c3ccccc23)cc1` gave aDG glyco act 3.9*, PHOSPHO1 inh -89, ALR H2O2 inh 67, rCAG RNA binder 36*, rCAG binder conf 60* and DNA CAG counter 24*.
Screening COc1cc(/C=C2\SC(=S)N(Nc3ncc(C(F)(F)F)cc3Cl)C2=O)ccc1O returned aDG glyco act 0, PHOSPHO1 inh 73*, ALR H2O2 inh 23, rCAG RNA binder 53*, A3G deaminase -7, A3A deaminase -3, rCAG binder conf 63* and DNA CAG counter 32*.
For COc1ccc(-c2nc(N)n[nH]2)cc1OC the results were aDG glyco act 0, PHOSPHO1 inh 10, ALR H2O2 inh 3, rCAG RNA binder -1, A3G deaminase 3 and A3A deaminase 10.
For CN(C)c1ccc(C(=O)N2CCC2(C)C(=O)O)cc1 (configuration not stated) the results were aDG glyco act 0 and rCAG RNA binder 1.
`Cc1ccccc1N/N=C/c1sc(=O)n(Cc2cccc(C(=O)O)c2)c1Cl` gave aDG glyco act 0, PHOSPHO1 inh -34, ALR H2O2 inh inconclusive, rCAG RNA binder 69*, A3G deaminase -3, A3A deaminase -5, rCAG binder conf 78* and DNA CAG counter 40*.
For COc1cccc(NC(=O)CN(C)CC(=O)Nc2ccc(C)c(S(=O)(=O)N3CCOCC3)c2)c1 the results were aDG glyco act 0 and rCAG RNA binder 2.
For O=C(c1ccc(F)cc1)C(CN1CCOCC1)c1ccccc1 (configuration not stated) the results were aDG glyco act 0, PHOSPHO1 inh 19, ALR H2O2 inh 7, rCAG RNA binder -1, A3G deaminase -4 and A3A deaminase -4.
`Cc1cnc(NC(=O)CSc2ccccc2)s1` gave aDG glyco act 0, PHOSPHO1 inh 17, ALR H2O2 inh -4, rCAG RNA binder 4, A3G deaminase 1 and A3A deaminase 2.
`Cc1cc(C)n2nc(SCC(=O)Nc3ccc(F)cc3[N+](=O)[O-])nc2n1` gave aDG glyco act 0, rCAG RNA binder 2, A3G deaminase 2 and A3A deaminase 3.
`Clc1ccc(-c2nc3ccc(Br)cn3c2Cc2ccsc2)cc1` gave aDG glyco act 0, rCAG RNA binder 43*, rCAG binder conf 26 and DNA CAG counter 7.8*.
Screening Cc1n[nH]c(=O)c2c(NC(=O)CSc3nn(-c4ccc(F)cc4)c(=S)s3)oc(C)c12 returned aDG glyco act 0, ALR H2O2 inh 99*, rCAG RNA binder 40*, A3G deaminase 0, A3A deaminase 3, rCAG binder conf 28 and DNA CAG counter 13*.
For NNC(=O)c1cc(NS(=O)(=O)c2cccs2)cc(NS(=O)(=O)c2cccs2)c1 the results were aDG glyco act 0, ALR H2O2 inh 41, rCAG RNA binder 42*, A3G deaminase -3, A3A deaminase 5, rCAG binder conf 9 and DNA CAG counter 4.7*.
COc1ccc(NC(=S)N(Cc2ccc(Cl)cc2)Cc2ccc(C(=O)O)cc2)cc1Cl was read as aDG glyco act 0, PHOSPHO1 inh -1, ALR H2O2 inh 96*, rCAG RNA binder 59*, A3G deaminase -2, A3A deaminase -3, rCAG binder conf 60* and DNA CAG counter 21*.
